Results taken from PubChem BioAssay AID2796 (The Scripps Research Institute Molecular Screening Center, 2010).
Among all 320,000 compounds or so, about 8,000 (2.5%) were called active. This is one part of a sample in which actives are shown more often than they occur. No stated cut-off is given here; in the data, active means activation above about 47%; inactive means the rest.

Target: Aryl hydrocarbon receptor (Homo sapiens) (UniProt P35869)
Assay: AHR activators, primary screen, cell-based, luminescence, luciferase reporter, human (AID 2796);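 further: 0% = vehicle wells and 100% = reference agonist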
Conditions: AHR-responsive luciferase reporter cells, at 5 µM, hits give high values

Sequence of Aryl hydrocarbon receptor (Homo sapiens) (P35869 whole entry, looked up): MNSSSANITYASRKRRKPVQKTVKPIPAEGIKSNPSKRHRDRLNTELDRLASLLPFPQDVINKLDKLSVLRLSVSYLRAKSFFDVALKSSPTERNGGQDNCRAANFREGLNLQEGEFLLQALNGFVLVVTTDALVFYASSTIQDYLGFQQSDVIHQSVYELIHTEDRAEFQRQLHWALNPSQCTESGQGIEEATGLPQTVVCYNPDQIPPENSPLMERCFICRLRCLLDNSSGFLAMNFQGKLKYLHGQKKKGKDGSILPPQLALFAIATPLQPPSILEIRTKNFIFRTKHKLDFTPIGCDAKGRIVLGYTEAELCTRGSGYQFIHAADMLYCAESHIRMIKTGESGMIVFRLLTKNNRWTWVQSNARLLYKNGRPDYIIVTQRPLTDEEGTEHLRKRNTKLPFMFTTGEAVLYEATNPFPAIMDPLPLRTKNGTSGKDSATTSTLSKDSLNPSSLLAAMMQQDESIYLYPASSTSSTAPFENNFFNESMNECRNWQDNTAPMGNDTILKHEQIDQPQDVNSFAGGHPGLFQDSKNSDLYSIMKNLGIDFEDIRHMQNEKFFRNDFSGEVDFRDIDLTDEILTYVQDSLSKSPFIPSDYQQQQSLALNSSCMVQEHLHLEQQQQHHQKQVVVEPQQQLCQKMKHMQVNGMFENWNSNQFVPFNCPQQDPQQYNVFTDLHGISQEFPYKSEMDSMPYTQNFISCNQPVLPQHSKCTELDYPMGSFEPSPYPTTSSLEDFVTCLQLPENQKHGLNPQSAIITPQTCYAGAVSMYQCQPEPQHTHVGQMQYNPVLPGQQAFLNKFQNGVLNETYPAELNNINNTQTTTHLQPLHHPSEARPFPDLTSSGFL

| SMILES | activation |
| --- | --- |
| Cc1cccc(N=C2NN=C(c3c[nH]c4ccccc34)CS2)c1 | 99.4% (active) |
| O=C(Nc1ccc(S(=O)(=O)Nc2ccccn2)cc1)c1ccccc1 | -0.84% (inactive) |
| NC(=O)c1c(Nc2nc3c(F)cccc3s2)sc2c1CCCC2 | 52.5% (active) |
| CO/N=C/c1ccc(N2CCN(C(=O)c3cccc(Cl)c3)CC2)c([N+](=O)[O-])c1 | -0.18% (inactive) |
| COc1ccc(Oc2cn[nH]c2-c2ccc(OC)cc2O)cc1 | 6.87% (inactive) |
| COc1cc(OC)c(C(=O)NCc2ccc3c(c2)OCO3)cc1OC | 14% (inactive) |
| Nc1nonc1-n1nnc(C(=O)N/N=C/c2c[nH]c3ccccc23)c1-c1ccccc1 | 15.2% (inactive) |
| Cn1c(C(=O)NCCc2ccsc2)cc2c(=O)n(C)c3ccccc3c21 | 86.4% (active) |
| Cc1nn2c3cc(N4CCOCC4)ccc3nc2c2ccccc12 | 144% (active) |
| C[C@@H](Nc1nc(-c2ccccc2)nc2c1oc1ccccc12)C(=O)O | 16.4% (inactive) |
| COc1ccc2c(c1)CCC/C2=N\OC(=O)c1ccccc1F | 2.52% (inactive) |
| Cc1cccc(Nc2nc(NCCO)nc(N3CCCC3)n2)c1 | 19.5% (inactive) |
| N#C/C(=C(/O)Cc1cccc2ccccc12)c1nc2ccccc2s1 | 9.95% (inactive) |
| O=C(NCCc1ccc(Cl)cc1Cl)c1cc([N+](=O)[O-])c[nH]c1=O | 6.38% (inactive) |
| C=CCC1(C(=O)N(C)Cc2ccccc2)CCN(C(=O)OC(C)(C)C)CC1 | 5% (inactive) |
| CNC(=O)Nc1cc(C(C)(C)C)no1 | 1.28% (inactive) |
| NC(=O)c1c(NC(=O)CSc2nnc(-c3ccco3)n2N)sc2c1CCCC2 | 19.8% (inactive) |
| CCC1CCc2c(sc(NC(C)=O)c2C#N)C1 (stereo unspecified) | 1.29% (inactive) |
| COC(CNC(=O)c1ccc2c(c1)ncn2-c1cc(C)cc(C)c1)OC | 1.33% (inactive) |
| O=[N+]([O-])c1ccc(N/N=C/c2ccccc2)cc1 | -1.64% (inactive) |
| O=C(O)c1cc(S(=O)(=O)NC2CCCc3ccccc32)ccc1O (stereo unspecified) | -0.8% (inactive) |

| SMILES | activation |
| --- | --- |
| CSc1nc(C)nc2c1c(=O)n(C)c(=O)n2C | 7.77% (inactive) |
| COc1cc(/C=C/C(=O)OCC(=O)NC2CC2)cc(OC)c1OC | 1.12% (inactive) |
| c1ccc(-c2nnc(SCc3nc4ccccc4[nH]3)o2)cc1 | 59.8% (active) |
| COc1ccc(NC(=O)c2ccco2)cc1NC(=O)c1ccc(C#N)cc1F | 96.2% (active) |
| Nc1ncnc2c1ncn2[C@@H]1O[C@H](CNCc2cccn2-c2nccs2)[C@@H](O)[C@H]1O | -1.49% (inactive) |
| CCOC(=O)N1CCN(C(=O)c2ccc3nc4cc(Cl)ccc4c(=O)n3c2)CC1 | 5.36% (inactive) |
| COc1ccc(-n2c(=S)[nH]c3sc4c(c3c2=O)CCc2ccccc2-4)cc1 | 8.98% (inactive) |
| COc1cc(/C=N/N=C(\N)c2nonc2N)cc(OC)c1OC | 91.3% (active) |
| CCCCNC(=O)N1CCCC(N(C)CCc2ccc(OC)c(OC)c2)C1 (stereo unspecified) | -0.75% (inactive) |
| CCC(=O)Nc1ccc2nn(-c3ccc(F)cc3)nc2c1 | 31.9% (inactive) |
| CCCCSc1nc2ccccc2[nH]1 | 1.07% (inactive) |
| C/C=C/C(=O)OCC(=O)Nc1ccc(F)cc1Cl | 0.16% (inactive) |
| O=C(N/N=C/c1ccco1)c1csc2c1CCCC2 | 8.16% (inactive) |
| CCOC(=O)c1ccc(NC(=O)Cc2cccs2)cc1 | 0.34% (inactive) |
| CC(=O)C1=C(O)C(=O)N(c2cccnc2)C1c1ccc([N+](=O)[O-])cc1 (stereo unspecified) | -2.61% (inactive) |
| O=C(Nc1ccc(-c2csc(Nc3cccc(C(F)(F)F)c3)n2)cc1)c1cccc(C(F)(F)F)c1 | 114% (active) |
| COc1ccccc1NC(=O)Nc1nnc(Cc2ccc(F)cc2)s1 | 59.8% (active) |
| CCOc1ccccc1CN1CCN(C2CCC2)CC1CCO (stereo unspecified) | -2.26% (inactive) |
| N#Cc1ccc(C(=O)Nc2cccc3cccnc23)c(F)c1 | -3.07% (inactive) |
| O=C(Nc1ccc(C(F)(F)F)cc1)c1cccc(-n2cnnn2)c1 | 102% (active) |
| CCN(CC)CCNC(=O)CCCCCn1c(=O)[nH]c2cc(C(=O)OC)ccc2c1=O | 1.58% (inactive) |

| SMILES | activation |
| --- | --- |
| CCOc1ccccc1NC(=O)COc1ccc(S(=O)(=O)N2CCCC2)cc1 | 7.9% (inactive) |
| O=C(Cc1ccccc1)NNC(=O)C1CCN(c2ncccn2)CC1 | 0.76% (inactive) |
| Cc1cc(NS(=O)(=O)c2ccc(NC(=S)NC(=O)c3ccc(F)cc3Cl)cc2)no1 | 17.3% (inactive) |
| COc1cccc(C2=CC(=O)C[C@H](c3ccc(OC)c(OC)c3)C2)c1 | 2.2% (inactive) |
| Cc1cccc2nc(CSc3nc4[nH]ncc4c(=O)n3-c3cccc(Cl)c3)cc(=O)n12 | 2.86% (inactive) |
| c1ccc(NCc2cccc3ccccc23)nc1 | 67.9% (active) |
| CCN(CC)C(=O)COc1coc(CN2CCN(Cc3ccccc3)CC2)cc1=O | -1.36% (inactive) |
| CCCNC(=O)N1CCC(c2ccc3c(c2)OCO3)CC1 | 1.31% (inactive) |
| O=C(c1ccc(F)cc1)C1CCN(Cc2cn[nH]c2-c2ccccc2)CC1 | 3.88% (inactive) |
| COc1ccc(/C=N/n2c(C)cc(C)cc2=O)cc1 | -0.2% (inactive) |
| O=C(CN1CCN(S(=O)(=O)c2cccc(Cl)c2)CC1)N1CCCCC1 | -1.59% (inactive) |
| O=C(O)CSc1c2c(nc3cc(C(=O)Nc4cccc(C(F)(F)F)c4)ccc13)CCCC2 | -2.1% (inactive) |
| O=c1[nH]n(-c2ccc([N+](=O)[O-])cc2)c(=O)c2ccccc12 | 1.45% (inactive) |
| CC[C@@]12C(=O)N(c3ccccc3)C(=O)N1[C@H](c1ccc(Br)cc1)[C@@H]1C(=O)N(C(C)(C)C)C(=O)[C@@H]12 | -0.76% (inactive) |
| CCCc1cc(=O)oc2c(C)c(OCC(=O)Nc3ccccn3)ccc12 | 2.02% (inactive) |
| O=c1oc(-c2ccco2)nc2sc3c(c12)CCCCC3 | 5.12% (inactive) |
| COc1ccc(N2C(=O)C3C(C2=O)C(C(=O)c2ccccc2)N2CCCC32)cc1 (stereo unspecified) | 5.21% (inactive) |
| O=C(NCc1cccnc1)c1ccc(CS(=O)(=O)c2ccc(Br)cc2)o1 | 77.4% (active) |
| CSc1ncccc1C(=O)Nc1ccc(C)cn1 | -0.65% (inactive) |
